The results in this text go back to PubChem BioAssay (EPA / NIEHS).

Assay [1] addresses Paired box protein Pax-6 (Homo sapiens) (UniProt P26367). Put plainly: ATG_Pax6_CIS: Attagene CIS-FACTORIAL HepG2 Assay for human Paired Box 6 (PAX6) (AID 2282956). To be noted: HepG2 CIS-FACTORIAL PAX6 reporter transcription, RNA readout; actives raise or lower the signal. A digest of the protocol: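 Multiplexed cis-reporter HepG2 system; 24 h treatment; reporter mRNA read by RT-PCR/CE fluorescence; bidirectional fit vs DMSO.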

Assay [2] is described as follows: ATG_PXRE_CIS: Attagene CIS-FACTORIAL HepG2 Assay for human Pregnane X Receptor Element (PXRE) (AID 2282957). To be noted: HepG2 Attagene CIS-FACTORIAL PXRE reporter, mRNA; actives raise or lower the signal. A digest of the protocol:
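HepG2 cells transiently transfected with cis-regulated multiple reporter transcription units; endogenous factor activity measured as reporter mRNA 24 h after dosing. RT-PCR, fluorescent primer extension, HpaI digestion, capillary electrophoresis; bidirectional fit versus DMSO baseline.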

Assay [3] can be described thus: ATG_PPRE_CIS: Attagene CIS-FACTORIAL HepG2 Assay for human Peroxisome Proliferator-activated Response Element (PPRE) (AID 2282958). Particulars: HepG2 PPRE cis-element reporter, Attagene transcription factor profiling; actives raise or lower the signal. A digest of the protocol: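 After human HepG2 hepatoma cells were transiently transfected with cis-promoter reporter constructs, they were exposed to test chemicals for 24 hours. Reporter RNA was then reverse-transcribed, PCR-amplified, FAM-labeled, HpaI-digested and quantified by capillary electrophoresis.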

A short description of assay [4]: ATG_RORE_CIS: Attagene CIS-FACTORIAL HepG2 Assay for human RAR-related Orphan Receptor Element (RORE) (AID 2282959). Particulars: HepG2 Attagene cis-factorial RORE reporter, mRNA; actives raise or lower the signal. A digest of the protocol: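 Measured here: transcript induction of a cis-regulated reporter in HepG2 cells transiently transfected via FuGene 6. After 24 h, RNA was processed by RT-PCR and fluorescent capillary electrophoresis; DMSO defined baseline activity.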

Assay [5] in a line: ATG_Sox_CIS: Attagene CIS-FACTORIAL HepG2 Assay for human SRY-box transcription factor (SOX) (AID 2282960). Particulars: HepG2 Attagene cis-factorial SOX reporter, mRNA; actives raise or lower the signal. The method, boiled down: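 Using transiently transfected HepG2 cells, reporter transcription driven by cis elements was assessed 24 h after dosing. Signal was fluorescence of capillary-separated RT-PCR products, with DMSO defining baseline activity.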

Assay [6] concerns the target Transcription factor Sp1 (Homo sapiens) (UniProt P08047). As to the kind of experiment: ATG_Sp1_CIS: Attagene CIS-FACTORIAL HepG2 Assay for human Specificity Protein 1 (Sp1) (AID 2282961). To be noted: HepG2 Sp1 cis-reporter transcription, actives raise or lower the signal. The method, boiled down: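 After transient transfection of HepG2 cells with cis-promoter reporter units and 24 h chemical treatment, reporter transcripts were quantified by RT-PCR and capillary electrophoresis fluorescence. Gain- and loss-of-signal fitted against DMSO.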

Assay [7] can be described thus: ATG_SREBP_CIS: Attagene CIS-FACTORIAL HepG2 Assay for human Sterol Regulatory Element Binding (SREBP) (AID 2282962). Particulars: HepG2 Attagene cis-factorial SREBP reporter, mRNA; actives raise or lower the signal. The method, boiled down:
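mRNA induction of transfected cis-promoter reporters in HepG2 cells, 24 h post-dose. Detection: RT-PCR with 6-FAM-labelled products, HpaI digest, capillary electrophoresis. DMSO served as negative control and baseline.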

The nature of assay [8]: ATG_TA_CIS: Attagene CIS-FACTORIAL HepG2 Assay for human TA Basal Promoter (AID 2282964). To be noted: HepG2 Attagene CIS-factorial TA basal promoter reporter; actives raise or lower the signal. A digest of the protocol:
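Background internal-marker endpoint from a 52-component HepG2 cis-reporter panel. Cells treated 24 h; reporter transcripts quantified via RT-PCR and CE fluorescence against DMSO baseline.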

Assay [9] can be described thus: ATG_TAL_CIS: Attagene CIS-FACTORIAL HepG2 Assay for human TAL Basal Promoter (AID 2282966).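 Note: background control endpoint measuring basal TAL promoter reporter mRNA not a specific factor.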 Particulars: HepG2 Attagene cis-factorial TAL promoter reporter; actives raise or lower the signal. A digest of the protocol:
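HepG2 cells were transiently transfected with promoter-driven multiplexed reporter units and dosed for 24 h. Reporter mRNA was measured by RT-PCR with capillary electrophoresis fluorescence; bidirectional fits used DMSO as baseline, serving as a background control.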

The nature of assay [10]: ATG_TGFb_CIS: Attagene CIS-FACTORIAL HepG2 Assay for human Transforming Growth Factor (TGF) (AID 2282967). To be noted: HepG2 Attagene CIS TGFb reporter, mRNA transcription; actives raise or lower the signal. The method, boiled down: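 Liver HepG2 line, cis-factorial reporter panel, 24 h dosing. Quantitation: RT-PCR products labeled with 6-FAM, cut with HpaI, resolved by capillary electrophoresis; DMSO-referenced bidirectional analysis.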

Assay [11] in a line: ATG_VDRE_CIS: Attagene CIS-FACTORIAL HepG2 Assay for human Vitamin D Receptor Element (VDRE) (AID 2282968). To be noted: HepG2 VDRE cis-reporter transcription, actives raise or lower the signal. The method, boiled down: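 Cell-based multiplexed reporter format in human liver HepG2 cells, 24 h post-dose. Fluorescence from capillary electrophoresis of reporter cDNA gives the signal, with DMSO as negative control and baseline.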

The target of assay [12] is X-box-binding protein 1 (Homo sapiens) (UniProt P17861). As to the kind of experiment: ATG_Xbp1_CIS: Attagene CIS-FACTORIAL HepG2 Assay for human X-box Binding Protein 1 (XBP1) (AID 2282972). To be noted: HepG2 XBP1 cis-element reporter, Attagene multiplex; actives raise or lower the signal. A digest of the protocol:
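Fluorescence-labelled cDNA fragments from reporter transcripts, separated by capillary electrophoresis, give the signal. Source: HepG2 cells transfected with promoter-driven reporter units, harvested 24 h post-dose. DMSO served as reference for bidirectional curve fitting.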

The nature of assay [13]: ATG_M_19_TRANS: Attagene TRANS-FACTORIAL HepG2 Assay for M19 Transcription Factor (Internal Marker) (AID 2282974; active = hit-call score of the fitted dose curve at least 0.9, where 1 is the maximum). To be noted: HepG2 Attagene TRANS-FACTORIAL M19 internal marker reporter. The method, boiled down: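 Gain-of-signal in reporter mRNA, relative to DMSO, was scored from capillary electrophoresis fluorescence. HepG2 cells carried transiently transfected multiple reporter transcription units and were incubated with test chemicals for 24 h.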

The target in assay [14] is Estrogen-related receptor gamma (Homo sapiens) (UniProt P62508). Put plainly: ATG_ERRg_TRANS: Attagene TRANS-FACTORIAL HepG2 Assay for human Estrogen-Related Receptor gamma (ERRg) (AID 2282977; active = hit-call score of the fitted dose curve at least 0.9, where 1 is the maximum;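 note: hits increase reporter signal over DMSO so potencies reflect activators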). To be noted: HepG2 Attagene TRANS reporter, ERRg transactivation. A digest of the protocol: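 Transient HepG2 transfectants, 24 h compound exposure, GAL4-UAS reporter mRNA by RT-PCR/6-FAM labelling/capillary electrophoresis; positive direction vs DMSO.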

The nature of assay [15]: ATG_TCF_b_cat_CIS: Attagene CIS-FACTORIAL HepG2 Assay for human T-Cell-Factor with beta-catenin (TCF/b-cat) (AID 2282965). Particulars: HepG2 TCF/beta-catenin cis-reporter transcription, actives raise or lower the signal. A digest of the protocol: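 HepG2, transient MRTU transfection, cis-element-driven reporters (endogenous TFs). 24 h compound exposure. Readout: reporter mRNA by RT-PCR + 6-FAM primer extension, HpaI digest, capillary electrophoresis. Gain/loss fit vs DMSO baseline.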

The target in assay [16] is Estrogen receptor (Homo sapiens) (UniProt P03372). Put plainly: ATG_ERa_TRANS: Attagene TRANS-FACTORIAL HepG2 Assay for human Estrogen Receptor alpha (ERa) (AID 2282970; active = hit-call score of the fitted dose curve at least 0.9, where 1 is the maximum). Particulars: HepG2 Attagene TRANS ERa GAL4 reporter, mRNA. A digest of the protocol:
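HepG2 cells transiently transfected with multiplexed GAL4-UAS reporter units; ERa activity read via exogenous chimeric NR-Gal4 protein. After 24 hour compound exposure, reporter mRNA measured by RT-PCR with 6-FAM labelling and capillary electrophoresis; gain-of-signal fitted relative to DMSO.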

A short description of assay [17]: ATG_GAL4_TRANS: Attagene TRANS-FACTORIAL HepG2 Assay for GAL4 (Internal Marker) (AID 2282976; active = hit-call score of the fitted dose curve at least 0.9, where 1 is the maximum). To be noted: HepG2 Attagene TRANS GAL4 internal marker reporter. The method, boiled down:
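HepG2 cells transiently transfected with multiplexed GAL4-UAS reporter constructs were dosed for 24 h. Reporter mRNA was measured by RT-PCR, 6-FAM primer extension, HpaI digestion and capillary electrophoresis, and gain of signal was fitted relative to DMSO.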

Assay [18] concerns the target Signal transducer and activator of transcription 3 (Homo sapiens) (UniProt P40763). Put plainly: ATG_STAT3_CIS: Attagene CIS-FACTORIAL HepG2 Assay for human Signal Transducer and Activator of Transcription 3 (STAT3) (AID 2282963). To be noted: HepG2, Attagene cis-factorial STAT3 reporter transcription; actives raise or lower the signal. The method, boiled down:
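Values derive from bidirectional fits relative to DMSO of reporter mRNA levels, measured by RT-PCR with capillary electrophoresis, in HepG2 cells carrying transiently transfected cis-regulated reporter units and exposed 24 h.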

For assay [19], the target named is Nuclear receptor subfamily 1 group I member 3 (Homo sapiens) (UniProt Q14994). As to the kind of experiment: ATG_CAR_TRANS: Attagene TRANS-FACTORIAL HepG2 Assay for human Constitutive Androstane Receptor (CAR) (AID 2282969; active = hit-call score of the fitted dose curve at least 0.9, where 1 is the maximum;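 note: activators raise reporter mRNA above DMSO so AC50 marks induction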). Particulars: HepG2 Attagene TRANS-FACTORIAL CAR reporter. The method, boiled down:
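HepG2 cells transiently transfected with GAL4-UAS reporter units; TRANS format reads activity of exogenous chimeric NR-Gal4 protein. After 24 h dosing, reporter mRNA quantified by RT-PCR, 6-FAM labelling and capillary electrophoresis; gain of signal fitted against DMSO.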

The target in assay [20] is Steroid hormone receptor ERR1 (Homo sapiens) (UniProt P11474). Put plainly: ATG_ERRa_TRANS: Attagene TRANS-FACTORIAL HepG2 Assay for human Estrogen-Related Receptor alpha (ERRa) (AID 2282971; active = hit-call score of the fitted dose curve at least 0.9, where 1 is the maximum). To be noted: HepG2 Attagene TRANS reporter, ERRa transactivation. The method, boiled down:
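HepG2 cells transiently transfected with multiplexed GAL4-UAS reporter units reading chimeric ERRa-Gal4 activity; 24 h compound exposure. Reporter mRNA measured by RT-PCR, 6-FAM labelling, HpaI digest and capillary electrophoresis; gain of signal fitted versus DMSO baseline.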

For orientation: AC50 means the concentration at which the activity in the assay is half-maximal.

Results filed as inconclusive are left out. Activity calls are given as the source filed them. Rule for the calls, unless noted: active = hit-call score of the fitted dose curve at least 0.9, where 1 is the maximum; inactive = score below 0.9.

Sequence of Transcription factor Sp1 (Homo sapiens) (P08047 whole entry, looked up): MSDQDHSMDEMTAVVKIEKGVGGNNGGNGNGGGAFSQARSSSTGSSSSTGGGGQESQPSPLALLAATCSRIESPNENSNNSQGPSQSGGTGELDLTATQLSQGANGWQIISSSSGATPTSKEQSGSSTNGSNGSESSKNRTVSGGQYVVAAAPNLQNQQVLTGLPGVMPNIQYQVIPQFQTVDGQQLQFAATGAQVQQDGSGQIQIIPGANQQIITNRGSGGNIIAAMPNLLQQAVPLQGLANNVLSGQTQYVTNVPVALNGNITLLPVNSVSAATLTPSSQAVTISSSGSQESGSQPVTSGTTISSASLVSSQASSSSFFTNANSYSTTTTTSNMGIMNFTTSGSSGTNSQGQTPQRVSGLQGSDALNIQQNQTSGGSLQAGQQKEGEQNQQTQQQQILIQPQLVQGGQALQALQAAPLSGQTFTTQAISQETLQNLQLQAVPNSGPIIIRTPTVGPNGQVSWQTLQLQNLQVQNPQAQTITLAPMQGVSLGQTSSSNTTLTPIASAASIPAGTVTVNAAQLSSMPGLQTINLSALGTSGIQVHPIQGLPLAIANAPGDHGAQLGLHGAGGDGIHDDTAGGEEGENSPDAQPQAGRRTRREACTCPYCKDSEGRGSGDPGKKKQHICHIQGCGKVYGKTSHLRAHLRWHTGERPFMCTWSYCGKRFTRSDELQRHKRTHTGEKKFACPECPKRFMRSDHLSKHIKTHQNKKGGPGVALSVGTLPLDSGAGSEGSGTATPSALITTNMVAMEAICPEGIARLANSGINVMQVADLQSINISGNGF
Sequence of Paired box protein Pax-6 (Homo sapiens) (P26367 whole entry, looked up): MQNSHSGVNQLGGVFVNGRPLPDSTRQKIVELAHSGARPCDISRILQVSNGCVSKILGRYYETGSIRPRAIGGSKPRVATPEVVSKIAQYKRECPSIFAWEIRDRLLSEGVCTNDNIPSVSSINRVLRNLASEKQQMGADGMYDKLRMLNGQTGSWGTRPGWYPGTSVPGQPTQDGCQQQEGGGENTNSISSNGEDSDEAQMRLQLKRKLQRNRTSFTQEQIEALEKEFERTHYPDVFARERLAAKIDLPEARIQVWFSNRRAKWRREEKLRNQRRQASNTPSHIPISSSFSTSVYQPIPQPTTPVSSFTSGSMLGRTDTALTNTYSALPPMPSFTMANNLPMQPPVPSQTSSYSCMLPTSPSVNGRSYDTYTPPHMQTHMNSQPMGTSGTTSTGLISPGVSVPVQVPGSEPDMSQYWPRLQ
Sequence of X-box-binding protein 1 (Homo sapiens) (P17861 whole entry, looked up, the tested form may be a part): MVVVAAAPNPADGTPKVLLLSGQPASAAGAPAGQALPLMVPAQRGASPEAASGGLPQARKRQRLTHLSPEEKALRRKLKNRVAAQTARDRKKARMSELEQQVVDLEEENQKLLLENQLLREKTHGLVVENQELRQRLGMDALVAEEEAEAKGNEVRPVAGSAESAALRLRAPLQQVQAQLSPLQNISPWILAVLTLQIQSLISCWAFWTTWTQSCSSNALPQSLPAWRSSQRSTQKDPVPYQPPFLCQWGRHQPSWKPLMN
Sequence of Estrogen-related receptor gamma (Homo sapiens) (P62508 whole entry, looked up, the tested form may be a part): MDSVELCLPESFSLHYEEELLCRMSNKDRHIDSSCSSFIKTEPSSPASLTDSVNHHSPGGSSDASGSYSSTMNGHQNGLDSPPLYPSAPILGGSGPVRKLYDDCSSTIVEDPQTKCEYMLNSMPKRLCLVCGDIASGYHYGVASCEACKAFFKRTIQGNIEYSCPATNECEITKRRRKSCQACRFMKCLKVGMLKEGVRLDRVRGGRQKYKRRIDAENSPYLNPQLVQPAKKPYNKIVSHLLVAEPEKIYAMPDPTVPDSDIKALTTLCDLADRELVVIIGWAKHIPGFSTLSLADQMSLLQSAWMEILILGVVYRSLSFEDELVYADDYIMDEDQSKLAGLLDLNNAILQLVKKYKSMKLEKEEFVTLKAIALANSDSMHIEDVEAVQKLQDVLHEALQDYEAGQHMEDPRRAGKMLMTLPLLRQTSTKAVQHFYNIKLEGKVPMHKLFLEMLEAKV
Sequence of Steroid hormone receptor ERR1 (Homo sapiens) (P11474 whole entry, looked up, the tested form may be a part): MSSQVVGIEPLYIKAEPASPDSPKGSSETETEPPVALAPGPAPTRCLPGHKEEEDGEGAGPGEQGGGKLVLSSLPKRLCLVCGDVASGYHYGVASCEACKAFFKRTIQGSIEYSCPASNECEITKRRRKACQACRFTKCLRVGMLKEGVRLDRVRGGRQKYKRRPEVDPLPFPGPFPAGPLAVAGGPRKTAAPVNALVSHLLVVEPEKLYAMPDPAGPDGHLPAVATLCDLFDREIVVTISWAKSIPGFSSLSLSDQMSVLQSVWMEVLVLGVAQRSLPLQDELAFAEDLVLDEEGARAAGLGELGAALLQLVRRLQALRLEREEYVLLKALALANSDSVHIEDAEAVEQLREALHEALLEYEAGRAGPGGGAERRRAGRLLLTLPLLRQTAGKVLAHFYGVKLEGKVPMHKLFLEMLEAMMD
Sequence of Signal transducer and activator of transcription 3 (Homo sapiens) (P40763 whole entry, looked up): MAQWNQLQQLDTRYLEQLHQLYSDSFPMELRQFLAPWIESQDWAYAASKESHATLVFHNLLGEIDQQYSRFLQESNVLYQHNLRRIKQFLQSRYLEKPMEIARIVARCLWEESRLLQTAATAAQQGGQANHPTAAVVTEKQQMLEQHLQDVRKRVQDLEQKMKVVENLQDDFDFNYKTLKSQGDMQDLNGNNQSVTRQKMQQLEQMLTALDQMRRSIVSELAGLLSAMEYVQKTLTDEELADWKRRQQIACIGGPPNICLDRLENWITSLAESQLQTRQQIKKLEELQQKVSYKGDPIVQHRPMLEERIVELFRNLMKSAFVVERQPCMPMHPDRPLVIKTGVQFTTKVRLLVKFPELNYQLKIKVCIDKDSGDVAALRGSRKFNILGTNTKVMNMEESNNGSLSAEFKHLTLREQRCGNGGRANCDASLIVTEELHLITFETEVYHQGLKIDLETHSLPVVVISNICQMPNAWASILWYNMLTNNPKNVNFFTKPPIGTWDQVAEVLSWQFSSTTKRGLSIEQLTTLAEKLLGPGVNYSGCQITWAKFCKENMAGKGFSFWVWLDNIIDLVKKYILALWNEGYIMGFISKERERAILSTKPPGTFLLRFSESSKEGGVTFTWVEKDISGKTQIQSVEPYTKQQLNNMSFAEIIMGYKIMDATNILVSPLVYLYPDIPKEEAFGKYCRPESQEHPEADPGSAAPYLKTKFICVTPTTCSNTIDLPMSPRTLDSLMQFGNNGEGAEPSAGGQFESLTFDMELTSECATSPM
Sequence of Estrogen receptor (Homo sapiens) (P03372 whole entry, looked up, the tested form may be a part): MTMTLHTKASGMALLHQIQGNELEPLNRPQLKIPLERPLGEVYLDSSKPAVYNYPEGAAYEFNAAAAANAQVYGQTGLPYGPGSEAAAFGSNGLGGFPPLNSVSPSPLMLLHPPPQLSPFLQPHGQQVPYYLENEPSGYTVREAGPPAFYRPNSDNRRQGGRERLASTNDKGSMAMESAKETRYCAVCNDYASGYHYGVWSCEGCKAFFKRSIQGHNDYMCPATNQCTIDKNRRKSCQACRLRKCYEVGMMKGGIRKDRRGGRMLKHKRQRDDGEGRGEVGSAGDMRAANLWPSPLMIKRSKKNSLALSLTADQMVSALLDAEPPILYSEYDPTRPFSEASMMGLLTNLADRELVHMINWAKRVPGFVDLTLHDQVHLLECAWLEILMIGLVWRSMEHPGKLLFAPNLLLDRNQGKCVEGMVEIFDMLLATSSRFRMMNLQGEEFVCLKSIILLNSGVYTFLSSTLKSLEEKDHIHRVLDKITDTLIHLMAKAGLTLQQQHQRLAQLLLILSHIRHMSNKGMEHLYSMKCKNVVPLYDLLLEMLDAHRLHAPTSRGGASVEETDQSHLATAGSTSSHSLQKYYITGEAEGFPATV
Sequence of Nuclear receptor subfamily 1 group I member 3 (Homo sapiens) (Q14994 whole entry, looked up, the tested form may be a part): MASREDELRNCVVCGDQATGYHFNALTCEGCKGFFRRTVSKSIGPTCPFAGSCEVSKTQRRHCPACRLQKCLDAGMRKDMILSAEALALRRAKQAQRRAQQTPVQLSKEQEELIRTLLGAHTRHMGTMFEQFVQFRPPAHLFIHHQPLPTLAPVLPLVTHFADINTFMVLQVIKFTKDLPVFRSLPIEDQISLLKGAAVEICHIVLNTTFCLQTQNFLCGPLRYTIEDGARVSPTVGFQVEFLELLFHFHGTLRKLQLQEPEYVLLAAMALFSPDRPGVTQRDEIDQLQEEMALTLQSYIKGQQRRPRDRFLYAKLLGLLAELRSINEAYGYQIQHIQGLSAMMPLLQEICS

Take `COC(=O)c1sccc1S(N)(=O)=O`: the call in assay [1], in assay [3], in [4], in assay [5], in [6] and in assay [7] was inactive. The result in assay [8], in assay [9], in assay [10], in assay [11], in assay [12] and in assay [13] was inactive. Moreover, in assay [14], the call was inactive. In assay [2], the half-maximal activity concentration (AC50) was 79.3 µM (active).

On to `C=C(C)C(=O)OCC(C)C`, for which the compound was classed as inactive in [1], in [2], in assay [3], in assay [4], in [5] and in assay [6]. The result in [7], in assay [8], in assay [15], in [9], in assay [10] and in assay [11] was inactive. Further, the compound was called inactive in [16], in assay [12], in assay [13] and in assay [17].

For `Cc1cc(C)c(C)c(C)c1`, the compound was called inactive in [1], in assay [2], in assay [3], in assay [4], in assay [5] and in [6]. The compound was classed as inactive in [7], in [18], in assay [8], in [9], in assay [10] and in assay [19]. Also, the compound was classed as inactive in assay [20], in assay [12], in assay [13], in [17] and in [14].

Turning to `NC(=O)c1ccccc1O`, the call in assay [1], in assay [2], in [3], in assay [4], in assay [5] and in assay [6] was inactive. The compound was called inactive in [7], in assay [8], in assay [15], in [9], in assay [10] and in [11]. For the same compound, the compound was called inactive in [16], in [12], in assay [13] and in assay [17].

In the case of `C/C=C\C/C=C/CCCCCCCCOC(C)=O`, the AC50 in assay [1] was 100 µM (active); in assay [2], 26.2 µM (active); in [15], 74.8 µM (active); in assay [11], 30.1 µM (active); in assay [12], 100 µM (active). Also, the result in assay [3], in assay [4], in assay [5], in [6], in [7] and in assay [18] was inactive. For the same compound, the call in assay [9], in assay [10], in [20] and in [14] was inactive.
